# The source made the active and inactive calls. The calls were made as follows: active = hit-call score of the fitted dose curve at least 0.9, where 1 is the maximum; inactive = score below 0.9.
# Assay: ATG_CRE_CIS: Attagene CIS-FACTORIAL HepG2 Assay for human cAMP Responsive Element (CRE) binding protein 3 (AID 2282926)
# Conditions: HepG2 CRE cis-reporter, Attagene multiplexed mRNA; actives raise or lower the signal
# How it was run: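 Induced reporter mRNA from a CRE cis element, measured in HepG2 among many multiplexed units at 24 h. Detection used RT-PCR plus capillary electrophoresis of fluorescent fragments; DMSO served as negative control.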
Structure (SMILES),outcome,AC50
O=C(NC(=O)c1c(F)cccc1F)Nc1cc(Cl)c(OC(F)(F)C(F)C(F)(F)F)cc1Cl (centres undefined),inactive,–
Brc1c(Br)c(Br)c(Oc2c(Br)c(Br)c(Br)c(Br)c2Br)c(Br)c1Br,inactive,–
C[C@@H]1O[C@@H](O[C@H]2C[C@@H](O)[C@]3(CO)[C@H]4[C@H](O)C[C@]5(C)[C@@H](C6=CC(=O)OC6)CC[C@]5(O)[C@@H]4CC[C@]3(O)C2)[C@H](O)[C@H](O)[C@H]1O,–,0.512 µM (active)
C1CN2CCN1CC2,inactive,–
O=c1[nH]c2ccccc2n1C1CCN(CCCC(c2ccc(F)cc2)c2ccc(F)cc2)CC1,inactive,–
CCOP(=S)(OCC)SCSc1cc(Cl)ccc1Cl,inactive,–
CN(C)c1ccc(N=O)cc1,inactive,–
CC1CC(=O)O1 (centres undefined),inactive,–
NC(=O)CCl,inactive,–
O=C(O)COc1cc(Cl)c(Cl)cc1Cl,inactive,–
CC(C)(C#N)N=NC(C)(C)C#N,inactive,–
Fc1cccc(Cl)c1CCl,–,41.8 µM (active)
C=C(C)C(=O)OCCCCOC(=O)C(=C)C,inactive,–
O=[N+]([O-])c1c2ccccc2cc2ccccc12,inactive,–
CC(c1ccc(O)cc1)c1ccc(O)cc1,inactive,–
CN(N=O)c1ccc([N+](=O)[O-])cc1,inactive,–
c1cc[c]([Sb]([c]2ccccc2)[c]2ccccc2)cc1,inactive,–
Brc1ccc(Br)cc1,inactive,–
Nc1ccc(Br)cc1,inactive,–
Oc1c(Br)cc(Br)cc1Br,inactive,–

Structure (SMILES),outcome,AC50
CC(C)(COCC1CO1)COCC1CO1 (centres undefined),inactive,–
O=S(=O)(C(Cl)(Cl)Cl)C(Cl)(Cl)Cl,–,15.2 µM (active)
COC(F)(C(F)(F)C(F)(F)F)C(F)(C(F)(F)F)C(F)(F)F (centres undefined),inactive,–
O=[N+]([O-])c1ccc(Nc2ccccc2)cc1,inactive,–
CC(C)(C1CCC(O)CC1)C1CCC(O)CC1 (centres undefined),inactive,–
Clc1cnc(Oc2ccc(Oc3ncc(Cl)cc3Cl)cc2)c(Cl)c1,inactive,–
O=S(=O)(c1ccc(Cl)cc1)c1cc(Cl)c(Cl)cc1Cl,–,37.8 µM (active)
CCN(CCO)CCO,inactive,–
CC(C)[N+](=O)[O-],inactive,–
CNC(=O)CSP(=O)(OC)OC,inactive,–
Cc1ccc(CCl)cc1,inactive,–
CCCCOC(=O)COC(=O)c1ccccc1C(=O)OCCCC,inactive,–
CCCCC(CC)C(=O)Cl (centres undefined),inactive,–
ClCc1ccccc1Cl,–,83.5 µM (active)
O=C/C(Cl)=C(/Cl)C(=O)O,inactive,–
O=C(CCl)Nc1ccccc1,–,13.2 µM (active)
N#Cc1ccccc1Cl,inactive,–
C[N+](C)(C)Cc1ccccc1,inactive,–
CCCCCCCCCCCCCCC(Br)C(=O)O (centres undefined),inactive,–

# From PubChem BioAssay (EPA / NIEHS)
